Results reported in PubChem BioAssay AID1159580 (chemical genetic matrix, 2015).
Among all 5,500 compounds or so, about 2,000 (36%) were called active. Inconclusive results (about 18%) are left out. No stated cut-off is given here; in the data, active means normalized growth mostly below about 0.91 (no sharp cut-off); inconclusive means no clear call, values can overlap the other calls; inactive means mostly above about 0.92. The list shows a part of the results.

Test: chemical genetic growth profiling, strain panel (AID 1159580);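 further: tested at 20 µM; growth read once vehicle control cultures reached saturation at 30 °C; 1 = growth at the plate median or of vehicle wells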
Conditions: growth OD

Measured: normalized growth

CC[C@H](C)C(=O)O[C@H]1C[C@@H](C)C=C2C=C[C@H](C)[C@H](CC[C@@H]3C[C@@H](O)CC(=O)O3)[C@H]21
inactive: S. cerevisiae deletion strains, locus YJR075W, strain HOC1, stronger effect = lower value 0.997 | S. cerevisiae deletion strains, locus YKL009W, strain mrt4, stronger effect = lower value 0.959 | S. cerevisiae deletion strains, locus YKL068W, stronger effect = lower value 0.988 | S. cerevisiae deletion strains, locus YKL085W, strain MDH1 (second series), stronger effect = lower value 0.993 | S. cerevisiae deletion strains, locus YKL085W, strain MDH1, stronger effect = lower value 0.993 | S. cerevisiae deletion strains, locus YKL160W, strain elf1, stronger effect = lower value 1 | S. cerevisiae deletion strains, locus YKL190W, strain CNB1, stronger effect = lower value 0.992 | S. cerevisiae deletion strains, locus YKR001C, strain vps1, stronger effect = lower value 0.986 | S. cerevisiae deletion strains, locus YKR026C, strain gcn3, stronger effect = lower value 0.999 | S. cerevisiae deletion strains, locus YKR091W, strain srl3, stronger effect = lower value 1 | S. cerevisiae deletion strains, locus YLL001W, strain dnm1, stronger effect = lower value 1.02 | S. cerevisiae deletion strains, locus YLL026W, stronger effect = lower value 1.01 | S. cerevisiae deletion strains, locus YLL041C, strain sdh2, stronger effect = lower value 1 | S. cerevisiae deletion strains, locus YLR027C, strain aat2, stronger effect = lower value 1.01 | S. cerevisiae deletion strains, locus YLR039C, strain RIC1, stronger effect = lower value 0.971 | S. cerevisiae deletion strains, locus YLR058C, strain SHM2, stronger effect = lower value 0.957 | S. cerevisiae deletion strains, locus YLR102C, strain apc9, stronger effect = lower value 0.994 | S. cerevisiae deletion strains, locus YLR113W, strain HOG1, stronger effect = lower value 1 | S. cerevisiae deletion strains, locus YLR221C, strain rsa3, stronger effect = lower value 1.01 | S. cerevisiae deletion strains, locus YLR258W, strain gsy2, stronger effect = lower value 1.01 | S. cerevisiae deletion strains, locus YLR262C, strain YPT6 (second series), stronger effect = lower value 1.11 | S. cerevisiae deletion strains, locus YLR262C, strain YPT6, stronger effect = lower value 0.916 | S. cerevisiae deletion strains, locus YLR268W, strain sec22, stronger effect = lower value 1.06 | S. cerevisiae deletion strains, locus YLR320W, strain mms22, stronger effect = lower value 0.992 | S. cerevisiae deletion strains, locus YLR330W, strain CHS5, stronger effect = lower value 0.969 | S. cerevisiae deletion strains, locus YLR342W, strain FKS1 (second series), stronger effect = lower value 0.968 | S. cerevisiae deletion strains, locus YLR342W, strain FKS1, stronger effect = lower value 1 | S. cerevisiae deletion strains, locus YLR357W, strain rsc2, stronger effect = lower value 0.908 | S. cerevisiae deletion strains, locus YLR370C, strain arc18, stronger effect = lower value 1.02 | S. cerevisiae deletion strains, locus YLR371W, strain rom2, stronger effect = lower value 0.982 | S. cerevisiae deletion strains, locus YLR384C, strain iki3, stronger effect = lower value 1.01 | S. cerevisiae deletion strains, locus YLR418C, strain cdc73, stronger effect = lower value 0.908 | S. cerevisiae deletion strains, locus YML016C, strain PPZ1, stronger effect = lower value 0.977 | S. cerevisiae deletion strains, locus YML032C, strain rad52, stronger effect = lower value 1.01 | S. cerevisiae deletion strains, locus YML120C, strain ndi1, stronger effect = lower value 1.01 | S. cerevisiae deletion strains, locus YML124C, strain tub3, stronger effect = lower value 0.98 | S. cerevisiae deletion strains, locus YMR058W, strain fet3, stronger effect = lower value 1 | S. cerevisiae deletion strains, locus YMR078C, strain ctf18, stronger effect = lower value 0.987 | S. cerevisiae deletion strains, locus YMR125W, strain sto1, stronger effect = lower value 0.984 | S. cerevisiae deletion strains, locus YMR129W, stronger effect = lower value 1.01 | S. cerevisiae deletion strains, locus YMR205C, strain PFK2, stronger effect = lower value 1 | S. cerevisiae deletion strains, locus YMR223W, strain ubp8, stronger effect = lower value 0.948 | S. cerevisiae deletion strains, locus YMR231W, strain pep5, stronger effect = lower value 0.998 | S. cerevisiae deletion strains, locus YMR263W, strain SAP30, stronger effect = lower value 0.987 | S. cerevisiae deletion strains, locus YMR307W, strain GAS1, stronger effect = lower value 0.984 | S. cerevisiae deletion strains, locus YNL067W, strain RPL9B, stronger effect = lower value 1.01 | S. cerevisiae deletion strains, locus YNL071W, strain lat1, stronger effect = lower value 1.01 | S. cerevisiae deletion strains, locus YNL128W, strain TEP1, stronger effect = lower value 0.97 | S. cerevisiae deletion strains, locus YNL153C, strain GIM3, stronger effect = lower value 1.02 | S. cerevisiae deletion strains, locus YNL183C, strain NPR1, stronger effect = lower value 0.939 | S. cerevisiae deletion strains, locus YNL209W, strain ssb2, stronger effect = lower value 1.01 | S. cerevisiae deletion strains, locus YNL233W, strain BNI4, stronger effect = lower value 1.01 | S. cerevisiae deletion strains, locus YNL248C, strain rpa49, stronger effect = lower value 1.01 | S. cerevisiae deletion strains, locus YNL250W, strain rad50, stronger effect = lower value 0.958 | S. cerevisiae deletion strains, locus YNL271C, strain bni1, stronger effect = lower value 0.994 | S. cerevisiae deletion strains, locus YNL298W, strain CLA4, stronger effect = lower value 0.99 | S. cerevisiae deletion strains, locus YNL307C, strain MCK1, stronger effect = lower value 0.948 | S. cerevisiae deletion strains, locus YNL322C, strain KRE1 (second series), stronger effect = lower value 1.02 | S. cerevisiae deletion strains, locus YNL322C, strain KRE1, stronger effect = lower value 0.986 | S. cerevisiae deletion strains, locus YNR049C, strain mso1, stronger effect = lower value 1.01 | S. cerevisiae deletion strains, locus YNR052C, strain pop2, stronger effect = lower value 0.999 | S. cerevisiae deletion strains, locus YOL006C, strain TOP1, stronger effect = lower value 0.953 | S. cerevisiae deletion strains, locus YOL012C, strain htz1 0.797 | S. cerevisiae deletion strains, locus YOL147C, strain pex11, stronger effect = lower value 0.986 | S. cerevisiae deletion strains, locus YOR001W, strain rrp6, stronger effect = lower value 1.02 | S. cerevisiae deletion strains, locus YOR061W, strain CKA2, stronger effect = lower value 0.964 | S. cerevisiae deletion strains, locus YOR069W, strain VPS5, stronger effect = lower value 0.981 | S. cerevisiae deletion strains, locus YOR070C, strain gyp1, stronger effect = lower value 1 | S. cerevisiae deletion strains, locus YOR080W, strain dia2, stronger effect = lower value 0.998 | S. cerevisiae deletion strains, locus YOR083W, strain WHI5, stronger effect = lower value 1 | S. cerevisiae deletion strains, locus YOR106W, strain vam3, stronger effect = lower value 0.99 | S. cerevisiae deletion strains, locus YOR136W, strain idh2, stronger effect = lower value 0.98 | S. cerevisiae deletion strains, locus YOR144C, strain elg1, stronger effect = lower value 0.993 | S. cerevisiae deletion strains, locus YOR184W, strain ser1, stronger effect = lower value 0.94 | S. cerevisiae deletion strains, locus YOR231W, strain MKK1, stronger effect = lower value 0.983 | S. cerevisiae deletion strains, locus YOR265W, strain rbl2, stronger effect = lower value 1.01 | S. cerevisiae deletion strains, locus YOR270C, strain vph1, stronger effect = lower value 0.881 | S. cerevisiae deletion strains, locus YOR290C, strain snf2, stronger effect = lower value 1.02 | S. cerevisiae deletion strains, locus YOR316C, strain cot1, stronger effect = lower value 0.993 | S. cerevisiae deletion strains, locus YPL051W, strain arl3, stronger effect = lower value 0.999 | S. cerevisiae deletion strains, locus YPL055C, strain LGE1, stronger effect = lower value 0.939 | S. cerevisiae deletion strains, locus YPL078C, strain atp4, stronger effect = lower value 1.01 | S. cerevisiae deletion strains, locus YPL106C, strain sse1, stronger effect = lower value 1.06 | S. cerevisiae deletion strains, locus YPL240C, strain hsp82, stronger effect = lower value 1.01 | S. cerevisiae deletion strains, locus YPL241C, strain CIN2, stronger effect = lower value 0.979 | S. cerevisiae deletion strains, locus YPL256C, strain CLN2, stronger effect = lower value 1.02 | S. cerevisiae deletion strains, locus YPR119W, strain clb2, stronger effect = lower value 0.986 | S. cerevisiae deletion strains, locus YPR141C, strain kar3, stronger effect = lower value 0.971 | S. cerevisiae deletion strains, locus YPR163C, strain tif3, stronger effect = lower value 0.995 | S. cerevisiae deletion strains, locus YPR167C, strain met16, stronger effect = lower value 0.99 | S. cerevisiae deletion strains, strain wtn01, stronger effect = lower value 1.01 | S. cerevisiae strains, strain wild type, stronger effect = lower value 0.963
